# PubChem BioAssay AID463173 (ICCB-Longwood Screening Facility, Harvard Medical School, 2010)
# In all, about 52,000 compounds went through this assay and about 4,300 (8.3%) were called active. Cut-off read from the data, not from the text of the source: active = survival mostly below about 52% (no sharp cut-off); inactive = mostly above about 56%. For the sample, actives were picked, then their nearest neighbours and some compounds at random.
# Test system: DeltatarO mutant
# Test: growth inhibition of S. aureus wild type versus tarO mutant, primary screen, teichoic acid synthesis inhibitors, RN4220, OD600 (AID 463173)
# Settings: OD600, 18 h, stronger effect = lower value, screened at 18.75 µg/mL (by protocol)
row,SMILES,survival
1,CSc1nc(C)cc(Nc2cccc(C(=O)O)c2)n1,63% (inactive)
2,CCC(C)NC(=O)C1CCN(S(=O)(=O)c2ccc3c(c2)CCCN3C(C)=O)CC1 (stereo not given),67% (inactive)
3,CNS(=O)(=O)c1cn(CC(=O)Nc2ccc(F)cc2F)cc1S(=O)(=O)NC,0% (active)
4,Cc1cc(C)c2nc(NCCNC(=O)C3CCCCC3)c(C#N)cc2c1,93% (inactive)
5,CN(C)c1ccc(CNC(=O)c2ccc3nc(CCc4ccccc4)oc3c2)cc1,93% (inactive)
6,O=C(Cc1ccc(-c2ccccc2)cc1)NCCS(=O)(=O)N1CCN(c2ccccc2)CC1,122% (inactive)
7,CCOc1ccc(CNCc2c(C(=O)O)c(C)n(Cc3ccc(F)cc3Cl)c2C)cc1,118% (inactive)
8,CCCn1c2ccccc2c2cnn(CC(=O)NCc3ccccc3Cl)c(=O)c21,108% (inactive)
9,CCCn1c(SCC(O)c2ccccc2)nc2ccccc21 (stereo not given),86% (inactive)
10,Cc1nn2c(=O)cc(COC(=O)c3ccc(NC(=O)c4cccc(Br)c4)cc3)nc2s1,97% (inactive)
11,COc1cccc(/C=C/C(=O)Nc2ccc3nc(N4CCN(C)CC4)cc(C)c3c2)c1OC,79% (inactive)
12,COc1ccc(NC(=O)N2CCc3c(sc4c3CCCC4)C2c2ccc(F)cc2)cc1 (stereo not given),101% (inactive)
13,CC1=C(C(=O)Nc2ccc(C)cc2C)C(c2ccc([N+](=O)[O-])cc2)n2ncc(C(=O)Nc3ccc(F)cc3)c2N1 (stereo not given),101% (inactive)
14,CC(=O)N1CCCc2cc(S(=O)(=O)NCc3ccccc3Cl)ccc21,112% (inactive)
15,Cc1ccc(S(=O)(=O)N(CC(=O)Nc2c(C)cccc2C)c2cccc(Cl)c2)cc1,46% (active)
16,NC(=O)c1ccccc1NC(=O)Cn1nc(Cc2cccnc2)c2ccccc2c1=O,71% (inactive)
17,CCc1nn2c(=O)cc(COC(=O)c3ccccc3NC(=O)c3ccc(C(C)(C)C)cc3)nc2s1,91% (inactive)
18,CCN(Cc1nc(-c2ccc(OC)c(OC)c2)no1)S(=O)(=O)c1ccc(OC)cc1,47% (inactive)
19,Cc1cc(N2CCCCC2)nc2ccc(NC(=O)/C=C/c3ccc(OCCC(C)C)cc3)cc12,56% (inactive)
20,COc1ccc(OC(=O)c2cn(-c3cccc(OC)c3)c(=O)c3ccccc23)cc1,80% (inactive)
21,O=C(Nc1ccc(O)c(-c2nc3ccccc3o2)c1)c1ccco1,71% (inactive)
22,COCCNc1oc(-c2ccc(OC)cc2)nc1C#N,54% (inactive)
23,O=C(NC1CC(=O)N(c2cccc(F)c2)C1)c1ccc(Br)o1 (stereo not given),101% (inactive)

row,SMILES,survival
1,O=C(Cn1ncc2c([nH]c3ccccc32)c1=O)NCc1cccc(Cl)c1,20% (active)
2,COc1cc2c(-c3cc(Br)ccc3O)nc3c(c(C)nn3-c3ccccc3)c2cc1OC,77% (inactive)
3,COc1ccc(Nc2nnc(-c3cc4cc(Cl)ccc4oc3=O)s2)cc1,81% (inactive)
4,O=C(Nc1ccc(-n2nncc2-c2ccccc2)cc1)c1cccc(F)c1,129% (inactive)
5,CCc1ccc(NC(=O)CSc2nc(C)c(C(=O)Nc3ccc(Cl)cc3)c(-c3ccc(OC)cc3)c2C#N)cc1,92% (inactive)
6,COc1ccc(OC)c(CNc2nc3ccc(C)cc3n3nnnc23)c1,88% (inactive)
7,O=C(NCCCN1CCN(c2ccc(F)cc2)CC1)Nc1ccc(Cl)cc1,72% (inactive)
8,Cc1ccccc1OCCn1c(CCNC(=O)C(C)(C)C)nc2ccccc21,82% (inactive)
9,COc1ccc2c(c1)Cc1sc(NC(=O)c3ccccc3C)nc1-2,102% (inactive)
10,CCCC(=O)N1CCCC(c2nc(-c3ccc(C(C)C)cc3)no2)C1 (stereo not given),103% (inactive)
11,CC(=O)N1CCCC1c1nc2ccccc2n1Cc1ccc(F)cc1 (stereo not given),85% (inactive)
12,Cc1ccc2c(CC(=O)N(Cc3ccc(Cl)cc3)Cc3ccco3)coc2c1,99% (inactive)
13,COc1cc(OC)c(NC(=O)N2CCCn3nc(C)cc32)cc1Cl,47% (active)
14,CCc1ccc(S(=O)(=O)c2nnn3c2nc(N2CCCC(C)C2)c2cc(Cl)ccc23)cc1 (stereo not given),63% (inactive)
15,Cc1cc(OCC(=O)Nc2sc3c(c2C#N)CCC(C)C3)ccc1Cl (stereo not given),78% (inactive)
16,Cc1ccc2[nH]c3nc(NN)nnc3c2c1,77% (inactive)
17,O=C(CCCn1c(=O)c2cccn2c2ccc(F)cc21)NCCc1ccccc1,47% (active)
18,O=C(NCCc1ccccc1)c1ccc2c(c1)N(Cc1ccc(F)cc1)C(=O)CS2,74% (inactive)
19,O=[N+]([O-])c1cc(-c2nc(-c3ccccc3)no2)ccc1NCCc1ccccc1,58% (inactive)
20,COc1cc(C(=O)Oc2c(Sc3ccc(C)cc3)c(C)nn2-c2ccccc2)cc(OC)c1OC,109% (inactive)
21,COc1ccc(N2C(=O)CS(=O)(=O)C23C(=O)N(Cc2c(F)cccc2Cl)c2ccccc23)cc1 (stereo not given),86% (inactive)
22,Cc1ccccc1-c1ccnc2c(-c3ccc(F)cc3)c(C)nn12,6% (active)
23,Cc1ccc(NCc2cc3cc4c(cc3n(CC(=O)Nc3ccc(C)cc3)c2=O)OCCO4)cc1,32% (active)

row,SMILES,survival
1,CCN(CC)c1ccc2cc(-c3nc(-c4cccs4)no3)c(=O)oc2c1,83% (inactive)
2,O=C(Nc1cccc(Cl)c1)c1cc(-c2ccc3c(c2)OCCO3)on1,103% (inactive)
3,COc1ccc(CCNC(=O)c2ccc(-n3c(C)cc4c3CCC(C)C4)cc2)cc1OC (stereo not given),52% (active)
4,O=C1CN(C(=O)COc2ccc(Cl)cc2)C(c2ccc(F)cc2)c2cc(Br)ccc2N1 (stereo not given),36% (active)
5,CC(C)(C)c1ccc(C(=O)NNc2ncnc3c2cnn3-c2ccccc2)cc1,115% (inactive)
6,Cc1cc(C)c(NC(=O)C(C)n2nc(-c3ccc(C)c(C)c3)ccc2=O)c(C)c1 (stereo not given),63% (inactive)
7,Cc1nc2ccn(Cc3ccco3)c(=O)c2cc1C(=O)NCc1ccccc1F,86% (inactive)
8,CCOc1ccc(-c2c(C)nn3c(C)c(C(=O)Nc4ccccc4C(=O)OC)cnc23)cc1OCC,-4% (active)
9,COc1ccc(-c2cc(C(=O)N3CCN(c4ccc(F)cc4)CC3)no2)cc1OC,57% (inactive)
10,CC(C)CCn1c(=O)c2sccc2n2c(CCCC(=O)NC(C)C)nnc12,96% (inactive)
11,O=C(CC(c1cccs1)N1Cc2ccccc2C1=O)Nc1ccccc1F (stereo not given),78% (inactive)
12,CC1CCCN(C(=O)c2cc3c(=O)n(C)c4ccccc4c3s2)C1 (stereo not given),138% (inactive)
13,CCC(=O)C1C(=O)CC(C)(C)CC1=O,103% (inactive)
14,Cc1ccc(NC(=O)c2c(C)cc(C)nc2SCC(=O)Nc2ccc(Br)cc2)cc1,40% (active)
15,Cc1cccc(NC(=O)NC2COc3ccccc3C2)c1C (stereo not given),69% (inactive)
16,Cc1ccccc1OCC(=O)Nc1ccccc1C(=O)OCc1cc(=O)n2c(C)csc2n1,94% (inactive)
17,Cc1ccc2[nH]c3c(=O)n(CC(=O)N(CCN(C)C)Cc4ccccc4)ncc3c2c1,97% (inactive)
18,CCC(C)NC(=O)c1sc2nc(C)c(C(=O)Nc3ccc(C)cc3C)c(-c3ccc(NC(C)=O)cc3)c2c1N (stereo not given),88% (inactive)
19,CCOc1ccccc1Nc1sc(C(=O)c2ccccc2)c(N)c1C(=O)Nc1ccccc1,102% (inactive)
20,Cc1ccc(CNC(=O)c2c(O)nc3ccccn3c2=O)cc1,89% (inactive)
21,O=c1ccc2cc(S(=O)(=O)NCc3ccc(Cl)cc3)ccc2[nH]1,91% (inactive)
22,CN(C)CCN(Cc1ccccc1)S(=O)(=O)c1ccc2[nH]c(=O)ccc2c1,95% (inactive)
23,CCOC(=O)CSc1nc2c(sc3ccccc32)c(=O)n1CCc1ccccc1,60% (inactive)

row,SMILES,survival
1,O=C(Cc1ccccc1)Nc1sc2c(c1C(=O)Nc1ccccc1Cl)CCCC2,31% (active)
2,Cc1c(-c2cccc(NC(=O)Nc3ccccc3)c2)nc2ncccn12,76% (inactive)
3,Cc1csc2nc(COC(=O)c3ccccc3NC(=O)c3cccc(Br)c3)cc(=O)n12,87% (inactive)
4,Cc1occc1-c1nnc(SCC(=O)NCc2ccc3c(c2)OCO3)n1CC(C)C,88% (inactive)
5,Cc1ccc(C(c2ccccc2)c2c(C)[nH]c3ccccc23)s1 (stereo not given),26% (active)
6,COc1ccc(C(=O)N(c2ccc(OC)cc2)S(=O)(=O)c2ccc3c(c2)n(C)c(=O)n3C)cc1,84% (inactive)
7,O=C(CSc1nnnn1Cc1ccccc1)NCCc1ccccc1,89% (inactive)
8,CCOC(=O)c1c(SCC(=O)Nc2nc3ccc(C)cc3s2)nc(=O)[nH]c1C,70% (inactive)
9,CN(C1CCCCC1)C(c1ccc(F)cc1)c1nnnn1C1CCCCC1 (stereo not given),83% (inactive)
10,O=C(COc1ccccc1)Nc1sc2c(c1C(=O)Nc1ccccc1Cl)CCCCC2,56% (active)
11,Cc1nn(-c2nc(-c3ccc(F)cc3)cc(C(F)(F)F)n2)c(C)c1Br,-2% (active)
12,Cc1ccc(N2C(=O)CCSC23C(=O)N(Cc2ccc(F)cc2)c2ccccc23)cc1 (stereo not given),90% (inactive)
13,CN1CCN(S(=O)(=O)c2cccc(S(=O)(=O)c3ccc(Cl)c(Cl)c3)c2)CC1,102% (inactive)
14,CCc1cc(=O)oc2c(C)c3c(cc12)CN(CCc1ccccc1)CO3,71% (inactive)
15,Cc1ccccc1OCC(=O)Nc1ccc(-c2nc3cc(Cl)cc(Cl)c3o2)cc1,62% (inactive)
16,COc1ccccc1CNC(=O)Cn1nc(C)c2nn(-c3ccc(Cl)cc3)c(C)c2c1=O,63% (inactive)
17,COc1ccc(-c2cn3c(n2)sc2cc(C(=O)NCc4ccccc4)ccc23)cc1,63% (inactive)
18,Cc1ccccc1CNC(=O)c1cnc2sc(N3CCOCC3)nn2c1=O,68% (inactive)
19,CCc1cccc(C)c1NC(=O)Cn1c(=O)cc(C(F)(F)F)c2c(C)nn(C)c21,85% (inactive)
20,Cc1ccc2nc(-c3ccccc3F)c(Nc3ccc(Cl)cc3)n2c1,16% (inactive)
21,O=C(Nc1cccc(Cl)c1)C1CCCN(c2ncnc3c2nc2n3CCCCC2)C1 (stereo not given),17% (active)
